{"source": "paper PMC7819943", "about": "“Rice protein-binding microarrays: a tool to detect cis-acting elements near promoter regions in rice”", "note": "Whole data set: some 35,000 sequences, median “fluorescence intensity (a.u.)” near 10,000, cut for the highest 2% near 52,000. The list comes from a sample in which the highest values are over-represented; it also holds similar and randomly drawn sequences.", "data": [{"target": "T1, OsWOX13 (Oryza sativa, UniProt Q5QMM3 1-267)", "T1 sequence": "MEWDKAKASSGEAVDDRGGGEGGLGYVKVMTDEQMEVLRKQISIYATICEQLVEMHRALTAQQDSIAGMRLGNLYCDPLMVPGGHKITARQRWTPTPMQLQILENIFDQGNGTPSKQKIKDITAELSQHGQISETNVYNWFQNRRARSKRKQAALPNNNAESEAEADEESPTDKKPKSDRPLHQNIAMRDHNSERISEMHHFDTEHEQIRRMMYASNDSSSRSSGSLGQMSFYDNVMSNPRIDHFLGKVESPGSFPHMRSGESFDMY", "assay": "protein-binding microarray (RPBM); PBS, 2% BSA, 51.3 ng/ul salmon testes DNA, 50 uM zinc acetate, 200 nM TF, 25 C, 1 h; high values mean tight binding", "details": "protein: recombinant; tags: N-terminal polyhistidine and DsRed monomer fusion (pET32a); label: CyDye5-dUTP incorporated in the synthesized complementary strand; 3' TTTTT single-stranded linker to array surface; dsDNA, one strand shown", "summary_of_the_method": "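Binding signal is defined as the fluorescence intensity of each feature in arbitrary units, read on an Axon 4000B scanner. Transcription factors with N-terminal polyhistidine and DsRed fusions came from E. coli BL21-CodonPlus and were purified on Ni–NTA. They were incubated at 200 nM for 1 h at 25 °C on a custom Agilent array that had been made double-stranded with Cy5-dUTP, with 50 µM zinc acetate present, and the array was washed.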", "values": [{"sequence": "ATCCATGTAAATTAACTCATCCAATGTGACAGCACGACGCCGGAGTCACCTAGTGCAG", "binding signal": "8800 fluorescence intensity (a.u.)"}, {"sequence": "TATTAGATTGGCTATAGATGAATTGGAGCTAGTAGTTGGCCGGAGTCACCTAGTGCAG", "binding signal": "46700 fluorescence intensity (a.u.)"}, {"sequence": "TAATTAATTATAATTAATTAATCCTACTGGTGCTTTCCTTCGGAGTCACCTAGTGCAG", "binding signal": "54300 fluorescence intensity (a.u.)"}, {"sequence": "GGATTAATAGATAGTCTGACTTTTCTGATAACTATTTAAGCGGAGTCACCTAGTGCAG", "binding signal": "28400 fluorescence intensity (a.u.)"}, {"sequence": "CAACGGTTAGATTAGATTGGTACTTCATGGTACATCGTGGCGGAGTCACCTAGTGCAG", "binding signal": "43200 fluorescence intensity (a.u.)"}, {"sequence": "TTTCAAATCAAATCCAATCCTCCTCCTCCAGATCTCTCCACGGAGTCACCTAGTGCAG", "binding signal": "3410 fluorescence intensity (a.u.)"}, {"sequence": "CTCTTGATTGCGGCGCGACTGCGAGCGAGAGAGCTTCACGCGGAGTCACCTAGTGCAG", "binding signal": "20500 fluorescence intensity (a.u.)"}, {"sequence": "TTAATTGATCACATATTAATGGGCAACGCTGTTTTCCATGCGGAGTCACCTAGTGCAG", "binding signal": "63600 fluorescence intensity (a.u.)"}, {"sequence": "GGAGGGAGTAGAATAATGATTGATTTAAGTTAATACTAGCCGGAGTCACCTAGTGCAG", "binding signal": "23500 fluorescence intensity (a.u.)"}, {"sequence": "ACTGATAACAAAATAATTTATAGGTAAAACTTTTAATATGCGGAGTCACCTAGTGCAG", "binding signal": "7340 fluorescence intensity (a.u.)"}, {"sequence": "TTAGATAAAATTAATTTGTCTTGCTTTTGTAGGCTGCAGACGGAGTCACCTAGTGCAG", "binding signal": "27700 fluorescence intensity (a.u.)"}, {"sequence": "TTTAATTTACAGTTAAATTAACTTAATCTGTAAAAGGGATCGGAGTCACCTAGTGCAG", "binding signal": "57500 fluorescence intensity (a.u.)"}, {"sequence": "TTTGCTAGATTGGAGCAAATCGCATATTCTTAACCCCACCCGGAGTCACCTAGTGCAG", "binding signal": "21600 fluorescence intensity (a.u.)"}, {"sequence": "CACTTCTGTACTTGGCGTGATTGGGCCGCGGACCGGTAGACGGAGTCACCTAGTGCAG", "binding signal": "3750 fluorescence intensity (a.u.)"}, {"sequence": "TGTCCTCCTGCTCCTGATTGGATCGGTAGAAAGGTGGCGGCGGAGTCACCTAGTGCAG", "binding signal": "11000 fluorescence intensity (a.u.)"}, {"sequence": "ACCCAAAATTAACTCTAAACTTAAGTTTCAAAATCTAAATCGGAGTCACCTAGTGCAG", "binding signal": "7640 fluorescence intensity (a.u.)"}, {"sequence": "ATGGTTGATTGCTTGATCAAGGCATGCATCACTTGCTATGCGGAGTCACCTAGTGCAG", "binding signal": "55800 fluorescence intensity (a.u.)"}, {"sequence": "GTTTGATTGATTGATTTCGTGTACCATGCGGACTTCAGATCGGAGTCACCTAGTGCAG", "binding signal": "65100 fluorescence intensity (a.u.)"}, {"sequence": "ACGGTAATTAACGTTGATTACCATAATTAGCGGCGCATTGCGGAGTCACCTAGTGCAG", "binding signal": "65200 fluorescence intensity (a.u.)"}, {"sequence": "ACATGGGAATTTTGGTGGGATGGGGATGGGGATGGGGAATCGGAGTCACCTAGTGCAG", "binding signal": "7450 fluorescence intensity (a.u.)"}, {"sequence": "TGATTTAATTAATTAATTAATGGCCTTGTTATTGGATGCTCGGAGTCACCTAGTGCAG", "binding signal": "47100 fluorescence intensity (a.u.)"}, {"sequence": "AATTATTTAAATCAATGTAACTCAAAAGTTAATAAACGTGCGGAGTCACCTAGTGCAG", "binding signal": "13100 fluorescence intensity (a.u.)"}, {"sequence": "TATTAAATTGACTATAGATGATTTGGAGCTAGTAATTGGCCGGAGTCACCTAGTGCAG", "binding signal": "36800 fluorescence intensity (a.u.)"}, {"sequence": "CCAAATGGGACAAAAGATTGAAAAGAAAACTGACAGCCGCCGGAGTCACCTAGTGCAG", "binding signal": "13900 fluorescence intensity (a.u.)"}, {"sequence": "AATATTAGTATTAATTGATAAAAGTTCGTCACGCGAGTTACGGAGTCACCTAGTGCAG", "binding signal": "18200 fluorescence intensity (a.u.)"}, {"sequence": "TCAATAAATCATAAAACAAATTTATTAAGCCTAATTAATCCGGAGTCACCTAGTGCAG", "binding signal": "14000 fluorescence intensity (a.u.)"}, {"sequence": "GAATGATTGTGGATGATGAAATAAATACTGCTCTTGTCAGCGGAGTCACCTAGTGCAG", "binding signal": "33400 fluorescence intensity (a.u.)"}, {"sequence": "TAAGTTTTAATTGAAATTTTGTTCACAAATACTCCAAATCCGGAGTCACCTAGTGCAG", "binding signal": "11900 fluorescence intensity (a.u.)"}, {"sequence": "CTTTAAATTTTAACTTTTGCATTGGCTTATTAGACCAACTCGGAGTCACCTAGTGCAG", "binding signal": "4620 fluorescence intensity (a.u.)"}, {"sequence": "TCATGCAGTAATTAATCAGTGACAGTGAACCTTGTTAGTACGGAGTCACCTAGTGCAG", "binding signal": "17400 fluorescence intensity (a.u.)"}, {"sequence": "TCAGACAAATTAAGTTTTAGCTTAGCTTATCACTTAACGGCGGAGTCACCTAGTGCAG", "binding signal": "7680 fluorescence intensity (a.u.)"}, {"sequence": "GTGATAATGTCCATCAATCTAGCAAATCATTCTCACAACGCGGAGTCACCTAGTGCAG", "binding signal": "26800 fluorescence intensity (a.u.)"}, {"sequence": "GTATGATTAATTGAGTTTTAATTATTATAAAATTTTAAAACGGAGTCACCTAGTGCAG", "binding signal": "22900 fluorescence intensity (a.u.)"}, {"sequence": "TTAATTGGATTGTTTTGATTCGTTGGAGAAGTTAGGAATACGGAGTCACCTAGTGCAG", "binding signal": "28600 fluorescence intensity (a.u.)"}, {"sequence": "TGGGTGATTGATTAGTACTACTGCTGCATCTGCACTGCATCGGAGTCACCTAGTGCAG", "binding signal": "38400 fluorescence intensity (a.u.)"}, {"sequence": "GTTGATTAGCATATATTATTGGTTGCATGTTAGGCTTCCACGGAGTCACCTAGTGCAG", "binding signal": "54700 fluorescence intensity (a.u.)"}, {"sequence": "CCAAATTTAATTTTACCTATTTTAAATGTGGCGATATATCCGGAGTCACCTAGTGCAG", "binding signal": "17900 fluorescence intensity (a.u.)"}, {"sequence": "TGTAATAATAATTTAATCGATCTTTCAAGGGGCATTCTCGCGGAGTCACCTAGTGCAG", "binding signal": "8040 fluorescence intensity (a.u.)"}, {"sequence": "ATGTAATTTCACCATAACTATATATTATAATAAGATAAGTCGGAGTCACCTAGTGCAG", "binding signal": "8720 fluorescence intensity (a.u.)"}, {"sequence": "TAGTGATTTGAAAATACGGGTGCAAACAATGGAGCAACAACGGAGTCACCTAGTGCAG", "binding signal": "3560 fluorescence intensity (a.u.)"}, {"sequence": "CATAATTGGTAAATTTGCGGGTTCAATTCCTGCTGGATGCCGGAGTCACCTAGTGCAG", "binding signal": "59500 fluorescence intensity (a.u.)"}, {"sequence": "GTGATGATTTATTTTCGAACTATCTAGCTATTTATCTAGACGGAGTCACCTAGTGCAG", "binding signal": "9370 fluorescence intensity (a.u.)"}, {"sequence": "GATCAATCATTTGCTGAGCTCGTGAATTCTGTCTGGTTCACGGAGTCACCTAGTGCAG", "binding signal": "24300 fluorescence intensity (a.u.)"}, {"sequence": "TGTATTTGATTGAAACTGTTCATACTATAAACATGCTGGGCGGAGTCACCTAGTGCAG", "binding signal": "57900 fluorescence intensity (a.u.)"}, {"sequence": "AAACAAATGATTTTATTCATTTACTCATTCATCATATCACCGGAGTCACCTAGTGCAG", "binding signal": "10300 fluorescence intensity (a.u.)"}, {"sequence": "TTCATTAATCACAGATTCAATTTGCTCCTATATATAATCCCGGAGTCACCTAGTGCAG", "binding signal": "12700 fluorescence intensity (a.u.)"}, {"sequence": "AACCCAATAACGGTAACTGACAAAACGATGAAAACCAAACCGGAGTCACCTAGTGCAG", "binding signal": "4460 fluorescence intensity (a.u.)"}, {"sequence": "ACTCCTGACTTGATTGGCAGTGAGTTGCTCATCTGCCTAGCGGAGTCACCTAGTGCAG", "binding signal": "40300 fluorescence intensity (a.u.)"}, {"sequence": "CATTATAGATTAATACATTTTGGGATGGAGGGAGTACTCACGGAGTCACCTAGTGCAG", "binding signal": "3200 fluorescence intensity (a.u.)"}, {"sequence": "CTAAATTGATTATACATGATTTAGAGTTAGTAGTTAGCTACGGAGTCACCTAGTGCAG", "binding signal": "59600 fluorescence intensity (a.u.)"}, {"sequence": "ACAACAACAGCTTTGATCAATCAATCCATCAACTCAGGTTCGGAGTCACCTAGTGCAG", "binding signal": "11400 fluorescence intensity (a.u.)"}, {"sequence": "TCCACTAATATTAACCAATAGACAGATATACTATCACAGTCGGAGTCACCTAGTGCAG", "binding signal": "10800 fluorescence intensity (a.u.)"}, {"sequence": "ACTAGCTAAATTATACCATGTTAACTTATACTATATTAGTCGGAGTCACCTAGTGCAG", "binding signal": "9700 fluorescence intensity (a.u.)"}, {"sequence": "ATACTGTCATCAATTGATTACTCTGACCGTCGATCACACACGGAGTCACCTAGTGCAG", "binding signal": "34100 fluorescence intensity (a.u.)"}, {"sequence": "GACTTGTAATTTGTAGCAGTGGTAAGAAATAAATCTGACCCGGAGTCACCTAGTGCAG", "binding signal": "3900 fluorescence intensity (a.u.)"}, {"sequence": "ATGTTAATGCAAAATAAATTAAATACATAGCAAGGTACTACGGAGTCACCTAGTGCAG", "binding signal": "11200 fluorescence intensity (a.u.)"}, {"sequence": "ATAGATTGATTTGATAATTTCCTTGAGAGTAACACATGGGCGGAGTCACCTAGTGCAG", "binding signal": "65500 fluorescence intensity (a.u.)"}, {"sequence": "TAGTTTTGTAAATGATTGAAATTTTCTAGTGTTAAATAGGCGGAGTCACCTAGTGCAG", "binding signal": "34800 fluorescence intensity (a.u.)"}, {"sequence": "AAGATGAGGTGATAGACTGACTAGCACTGAGCTTGCCCGGCGGAGTCACCTAGTGCAG", "binding signal": "14400 fluorescence intensity (a.u.)"}, {"sequence": "ATTAAATAATTTCTTTGATAAAATTGTTTTGCAGGCATATCGGAGTCACCTAGTGCAG", "binding signal": "22300 fluorescence intensity (a.u.)"}, {"sequence": "ATGATTGATTGTAAATTAGGTTGAATAATTGATATATACTCGGAGTCACCTAGTGCAG", "binding signal": "54800 fluorescence intensity (a.u.)"}]}]}
